Reference: PubChem BioAssay (Tox21)
“And” between values parts separate entries of the source, which are not always exact repeats. Equal values may be shown once. Results filed as inconclusive are left out. Entries that show only a call come without a potency. The source made the active and inactive calls. The call rests on the fitted dose curve.

Columns and labels:
[1] = target: Acetylcholinesterase (Homo sapiens) (UniProt P22303); test: Acetylcholinesterase (AChE) small molecule antagonists: colormetric cell-based qHTS assay (AID 1347395); further: nearly all actives have a fitted effect of over 30% in size; further: potency means the concentration at half of the fitted maximal effect
Summary of the method: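 SH-SY5Y cells; cpd 30 min 37 C; + DTNB/acetylthiocholine, 90 min 37 C; colorimetric thiocholine read; qHTS.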

[2] = target: Acetylcholinesterase (Homo sapiens) (UniProt P22303); test: Acetylcholinesterase (AChE) small molecule antagonists: enzyme-based qHTS assay (AID 1347397); conditions: Potency: AChE enzyme activity inhibition; outcome: AChE enzyme activity inhibition; further: nearly all actives have a fitted effect of over 55% in size; further: potency means the concentration at half of the fitted maximal effect
Summary of the method: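 Absorbance-based detection of thiocholine with DTNB served as the read-out. Recombinant human AChE was exposed to compound for 30 min at RT before a 10 min RT incubation with acetylthiocholine.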

[3] = target: Acetylcholinesterase (Homo sapiens) (UniProt P22303); test: Acetylcholinesterase (AChE) small molecule antagonists: fluorescence cell-based qHTS assay (AID 1347398); conditions: Potency: AChE activity; outcome: AChE activity; further: nearly all actives have a fitted effect of over 50% in size; further: potency means the concentration at half of the fitted maximal effect
Summary of the method: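 Fluorimetric cell-based assay: intact SH-SY5Y cells, 30 min compound preincubation at 37 C, acetylthiocholine substrate with thiol probe Thiolite Green, 40 min RT development, fluorescence 490/520 nm.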

[4] = target: Acetylcholinesterase (Homo sapiens) (UniProt P22303); test: Acetylcholinesterase (AChE) small molecule antagonists: enzyme-based qHTS assay with human liver microsomes (AID 1347399); conditions: Potency: qHTS inhibition; outcome: qHTS inhibition; further: nearly all actives have a fitted effect of over 60% in size
Summary of the method: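 Recombinant human AChE (50 mU/mL in the enzyme mix) and human liver microsomes (0.25 mg/mL final) were preincubated with compound and NADPH (0.25 mg/mL final) for 30 min at 37 C. Acetylthiocholine/DTNB was then added; thiocholine was read colorimetrically after 10 min at room temperature.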

Chain of Acetylcholinesterase (Homo sapiens) (P22303 whole entry, looked up): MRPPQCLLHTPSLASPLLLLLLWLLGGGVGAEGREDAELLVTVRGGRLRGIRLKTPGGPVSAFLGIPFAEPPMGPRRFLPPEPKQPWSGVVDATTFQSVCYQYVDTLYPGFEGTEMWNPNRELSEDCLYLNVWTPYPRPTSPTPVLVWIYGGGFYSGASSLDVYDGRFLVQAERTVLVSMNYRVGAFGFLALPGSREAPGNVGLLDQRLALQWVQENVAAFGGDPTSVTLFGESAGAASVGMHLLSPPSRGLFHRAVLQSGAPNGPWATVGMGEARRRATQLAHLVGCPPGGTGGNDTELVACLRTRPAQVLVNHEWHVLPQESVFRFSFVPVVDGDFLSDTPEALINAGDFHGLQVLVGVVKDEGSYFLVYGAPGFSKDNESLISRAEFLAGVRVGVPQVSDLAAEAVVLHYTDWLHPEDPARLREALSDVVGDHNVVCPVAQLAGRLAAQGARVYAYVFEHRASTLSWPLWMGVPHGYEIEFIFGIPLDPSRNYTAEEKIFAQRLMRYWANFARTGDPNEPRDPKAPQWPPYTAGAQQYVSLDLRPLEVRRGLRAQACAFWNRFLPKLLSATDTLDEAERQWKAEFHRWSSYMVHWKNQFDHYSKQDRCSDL

With `COC(=O)CC(=O)OC` the Potency [1] was “inactive”, the Potency [2] was “inactive” and the Potency [3] was “inactive”. The Potency [4] was “inactive”.
With `COC(=O)CC(=O)C(C)(C)C` the Potency [1] was “inactive”, the Potency [2] was “inactive” and the Potency [3] was “inactive”. The Potency [4] was “inactive”.
`CC(=O)/C=C/c1ccco1` was tested, and the Potency [1] was “inactive”, the Potency [2] was “inactive” and the Potency [3] was “inactive”. For the same molecule, the Potency [4] was “inactive”.
In the case of `O=C(O)c1ccccc1Nc1cccc(C(F)(F)F)c1`, the Potency [1] is reported as “inactive”, the Potency [2] is reported as “inactive” and the Potency [3] is reported as “inactive”. The Potency [4] was “inactive”.
For `O=S1(=O)CC=CC1`, the Potency [1] was “inactive”, the Potency [2] was “inactive” and the Potency [3] was “inactive”. The Potency [4] was “inactive”.
`CC/C=C(\C)C=O` was tested, and the Potency [1] was “inactive”, the Potency [2] was “inactive” and the Potency [3] was “inactive”. For the same molecule, the Potency [4] was “inactive”.
`CN=C(NC#N)NCCSCc1nc[nH]c1C` was tested, and the Potency [1] was “inactive”, the Potency [2] was “inactive” and the Potency [3] was “inactive”. For the same molecule, the Potency [4] was “inactive”.
For `CN1CC(=O)NC1=N`, the Potency [1] was “inactive”, the Potency [2] was “inactive” and the Potency [3] was “inactive”. For the same molecule, the Potency [4] was “inactive”.
`C=CC(=O)OCCOCCOCC` was tested, and the Potency [1] was “inactive”, the Potency [2] was “inactive” and the Potency [3] was “inactive”. The Potency [4] was “inactive”.
In the case of `c1ccc2c(c1)[nH]c1ccccc12`, the Potency [1] is reported as “inactive”, the Potency [2] is reported as “inactive” and the Potency [3] is reported as “inactive”. The Potency [4] was “inactive”.
`CC(=O)O[C@H](CC(=O)[O-])C[N+](C)(C)C` was tested, and the Potency [1] was “inactive”, the Potency [2] was “inactive” and the Potency [3] was “inactive”. For the same molecule, the Potency [4] was “inactive”.
In the case of `N=C(N)c1ccc(OCCCCCOc2ccc(C(=N)N)cc2)cc1`, the Potency [1] is reported as 35.4 µM (active) and 30.3 µM (active) and 17.4 µM (active), the Potency [2] is reported as 53.9 µM (active) and the Potency [3] is reported as 22.4 µM (active) and 27 µM (active). The Potency [4] was “inactive”.
`O=c1[nH]c(=O)n([C@H]2C[C@H](O)[C@@H](CO)O2)cc1Br` was tested, and the Potency [1] was “inactive”, the Potency [2] was “inactive” and the Potency [3] was “inactive”. The Potency [4] was “inactive”.
In the case of `CCCOc1ccccc1-c1nc2n[nH]nc2c(=O)[nH]1`, the Potency [1] is reported as “inactive”, the Potency [2] is reported as “inactive” and the Potency [3] is reported as “inactive”. The Potency [4] was “inactive”.
`COCCC(=O)OC` was tested, and the Potency [1] was “inactive”, the Potency [2] was “inactive” and the Potency [3] was “inactive”. For the same molecule, the Potency [4] was “inactive”.
For `COc1ccccc1OC(=O)Oc1ccccc1OC`, the Potency [1] was “inactive”, the Potency [2] was “inactive” and the Potency [3] was “inactive”. For the same molecule, the Potency [4] was “inactive”.
With `Cc1ccc(S(=O)(=O)NC2CCCCC2)cc1` the Potency [1] was “inactive”, the Potency [2] was “inactive” and the Potency [3] was “inactive”. The Potency [4] was “inactive”.
In the case of `Cc1ccc(C(=O)O)cc1`, the Potency [1] is reported as “inactive”, the Potency [2] is reported as “inactive” and the Potency [3] is reported as “inactive”. For the same molecule, the Potency [4] was “inactive”.
For `Oc1ccc(Cc2ccccc2)cc1`, the Potency [1] was “inactive”, the Potency [2] was “inactive” and the Potency [3] was “inactive”. For the same molecule, the Potency [4] was “inactive”.
In the case of `C=CCCCCCCCCCC`, the Potency [1] is reported as “inactive”, the Potency [2] is reported as “inactive” and the Potency [3] is reported as “inactive”. For the same molecule, the Potency [4] was “inactive”.
With `CC(C)CCCCCCCOC(=O)CCCCC(=O)OCCCCCCCC(C)C` the Potency [1] was “inactive”, the Potency [2] was “inactive” and the Potency [3] was “inactive”. The Potency [4] was “inactive”.
For `Clc1ccc(Sc2cc(Cl)c(Cl)cc2Cl)cc1`, the Potency [1] was “inactive”, the Potency [2] was “inactive” and the Potency [3] was “inactive”. The Potency [4] was “inactive”.
With `O=c1oc(=O)c2cc3c(=O)oc(=O)c3cc12` the Potency [1] was “inactive”, the Potency [2] was “inactive” and the Potency [3] was “inactive”. For the same molecule, the Potency [4] was “inactive”.
With `C[C@@H]1C[C@H]2[C@@H]3CCC4=CC(=O)C=C[C@]4(C)[C@@]3(F)[C@@H](O)C[C@]2(C)[C@@]1(O)C(=O)COP(=O)(O)O` the Potency [1] was “inactive”, the Potency [2] was “inactive” and the Potency [3] was “inactive”. The Potency [4] was “inactive”.
In the case of `CC(=O)CC/C=C(\C)CC/C=C(\C)CC/C=C(\C)CCC=C(C)C`, the Potency [1] is reported as “inactive”, the Potency [2] is reported as “inactive” and the Potency [3] is reported as “inactive”. The Potency [4] was “inactive”.
In the case of `CC(=O)Oc1ccc(C)cc1`, the Potency [1] is reported as “inactive”, the Potency [2] is reported as “inactive” and the Potency [3] is reported as “inactive”. The Potency [4] was “inactive”.
`CC(=O)OC[C@H]1O[C@@](COC(C)=O)(O[C@H]2O[C@H](COC(C)=O)[C@@H](OC(C)=O)[C@H](OC(C)=O)[C@H]2OC(C)=O)[C@@H](OC(C)=O)[C@@H]1OC(C)=O` was tested, and the Potency [1] was “inactive”, the Potency [2] was “inactive” and the Potency [3] was “inactive”. For the same molecule, the Potency [4] was “inactive”.
`CN(C)[C@@H]1C(=O)C(C(=O)NCN2CCCC2)=C(O)[C@@]2(O)C(=O)C3=C(O)c4c(O)cccc4[C@@](C)(O)C3C[C@@H]12` (stereo not given in full) was tested, and the Potency [1] was “inactive”, the Potency [2] was “inactive” and the Potency [3] was “inactive”. The Potency [4] was “inactive”.
With `Cc1cc2c(OCC(CNC(C)(C)C)OC(=O)c3ccccc3)cccc2[nH]1` (stereo not given) the Potency [1] was “inactive”, the Potency [2] was “inactive” and the Potency [3] was “inactive”. For the same molecule, the Potency [4] was “inactive”.
`CC(=O)NNC(C)=O` was tested, and the Potency [1] was “inactive”, the Potency [2] was “inactive” and the Potency [3] was “inactive”. The Potency [4] was “inactive”.
`Oc1ccc(C(c2ccc(O)cc2)C(Cl)(Cl)Cl)cc1` was tested, and the Potency [1] was “inactive”, the Potency [2] was “inactive” and the Potency [3] was “inactive”. For the same molecule, the Potency [4] was “inactive”.
For `CCOC(=O)COC(=O)c1ccccc1C(=O)OCC`, the Potency [1] was “inactive”, the Potency [2] was “inactive” and the Potency [3] was “inactive”. For the same molecule, the Potency [4] was “inactive”.
With `O=C1c2cccc(O)c2C(=O)c2c(O)cccc21` the Potency [1] was “inactive”, the Potency [2] was “inactive” and the Potency [3] was “inactive”. The Potency [4] was “inactive”.
`C=CCCCCCCCCC(=O)O` was tested, and the Potency [1] was “inactive”, the Potency [2] was “inactive” and the Potency [3] was “inactive”. For the same molecule, the Potency [4] was “inactive”.
In the case of `O=C(NCCc1c[nH]c2ccccc12)c1cccnc1`, the Potency [1] is reported as “inactive”, the Potency [2] is reported as “inactive” and the Potency [3] is reported as “inactive”. The Potency [4] was “inactive”.
In the case of `O=C(O)CS`, the Potency [1] is reported as “inactive”, the Potency [2] is reported as “inactive” and the Potency [3] is reported as “inactive”. For the same molecule, the Potency [4] was “inactive”.
`COc1ccc(Br)c(C)c1` was tested, and the Potency [1] was “inactive”, the Potency [2] was “inactive” and the Potency [3] was “inactive”. The Potency [4] was “inactive”.
For `c1ccc(Nc2ccccc2)cc1`, the Potency [1] was “inactive”, the Potency [2] was “inactive” and the Potency [3] was “inactive”. For the same molecule, the Potency [4] was “inactive”.
For `COc1ccc2nc(N)sc2c1`, the Potency [1] was “inactive”, the Potency [2] was “inactive” and the Potency [3] was “inactive”. The Potency [4] was “inactive”.
For `CCOc1nc2cccc(C(=O)O)c2n1Cc1ccc(-c2ccccc2-c2nn[nH]n2)cc1`, the Potency [1] was “inactive”, the Potency [2] was “inactive” and the Potency [3] was “inactive”. For the same molecule, the Potency [4] was “inactive”.
